Hits are enriched below; roughly 19% of the tested compounds scored in any of these assays.
IL-1B inflam inh: blocks inflammasome-driven IL-1 beta release. 360,000 compounds, 4.7% hits. activity change, % at 57.5 µM. THP-1 LPS/ATP IL-1B secretion, AlphaLISA, 16 h; active compounds read low. AID 743279; in the data active means activity change below about -50%; inconclusive means mostly about -30% to -49%
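Secreted IL-1B measured by AlphaLISA bead assay after 16 h compound exposure of THP-1 cells; compounds (final up to 57.5 uM) added 1 h before LPS (250 ng/mL) and ATP (1.25 mM) stimulation; lower signal means less secretion.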
HT1080NT lethal: kills 2HG-producing HT-1080-NT fibrosarcoma cells; HT-1080-NT fibrosarcoma viability, CellTiter-Glo ATP luminescence, 48 h; Potency, µM (series often up to 46.1 µM), for inactives: top-dose activity, negative = less viability, usual class: cytotoxic; 360,000 compounds, 1.6% hits; AID 686970;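 further: NT is the 2HG producing partner of a matched IDH1 knockdown line; potency means the concentration at half of the fitted maximal effect; 0% = DMSO-treated cells and -100% = media-only wells without cells; nearly all actives have a fitted effect of over 55% in size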
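Viability of the 2HG-overproducing fibrosarcoma line after 48 hours of compound exposure at 37 degrees C was determined by luminescence with CellTiter-Glo, and concentration-effect curves were then fitted and categorized.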
ELG1 repair inh: inhibitors of ELG1-dependent DNA repair in HEK293T cells | HEK293T ELG1-luciferase reporter, luminescence, 16 h; DNA damage induced by 5-fluorouridine | Potency, µM (highest dose often 46.1 µM), for inactives: at the highest dose activity change, negative = inhibition, usual class: inhibitors | 330,000 compounds, 2.3% hits | AID 504467; further: potency means the concentration at half of the fitted maximal effect; nearly all actives have a fitted effect of over 55% in size
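5-Fluorouridine DNA damage + compound/DMSO, 2,000 cells/well, 16 h, 37 °C/5% CO2. ONE-Glo, 30 min RT, luminescence. Readout = decrease in reporter signal.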
TDP1 cell noCPT: qHTS for Inhibitors of human tyrosyl-DNA phosphodiesterase 1 (TDP1): qHTS in cells in absence of CPT | 420,000 compounds, 15% hits | AID 686978, 2013 | DT40 Tdp1-/- hTDP1 cells, no CPT, ATP luminescence, 48 h | Potency, µM (highest dose often 46.2 µM), without a hit: at the highest dose activity change, negative = growth inhibition, hits mostly inhibitors; further: potency means the concentration at half of the fitted maximal effect; nearly all actives have a fitted effect of over 55% in size
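Growth of hTDP1-complemented DT40 Tdp1-knockout cells is measured by ATP luminescence after at least 48 hr compound exposure at 37 °C, with DMSO substituting for the 20 nM CPT used in the parallel screen.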
HT1080 IDH1KD tx: kills HT-1080 cells with IDH1 knockdown; HT-1080 IDH1 knockdown viability, ATP luminescence, 48 h; Potency, µM (highest dose often 46.1 µM), without a hit: at the top dose activity, negative = toxicity, usual class: cytotoxic; 360,000 compounds, 2% hits; AID 686971;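 further: potency means the concentration at half of the fitted maximal effect; 0% = DMSO wells and -100% = cell-free medium wells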
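HT-1080-IDH1KD cells (IDH1 knocked down), 750/well in RPMI with 5% FBS, treated with compound 48 h at 37 degrees C. Viability by CellTiter-Glo luminescence, normalised to DMSO and no-cell wells; concentration-response curves classed.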
DT40 TDP1 CPT: DT40-hTDP1 cell growth loss with CPT | chicken DT40 Tdp1-/-;hTDP1 cells + 20 nM CPT, ATP luminescence, 48 h | Potency, µM (doses to about 46.2 µM), for inactives: top-dose activity change, negative = growth inhibition, hits mostly inhibitors | 420,000 compounds, 12% hits | AID 686979; further: potency means the concentration at half of the fitted maximal effect; nearly all actives have a fitted effect of over 55% in size
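Chicken DT40 Tdp1-/- cells stably complemented with human TDP1 were seeded at 400 cells/well in medium containing 20 nM camptothecin, exposed to pin-transferred compounds, and grown at 37 °C for at least 48 hr. Viability was read as ATP luminescence.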
Active calls of the source: *; ! = a repeat was not active; [ ] = dose if it differs, or a comment. Unless noted, the call rests on the fitted dose curve; in most records, active means well fitted curve in the direction sought with a large enough effect; inconclusive means small, poorly fitted or top-dose-only effect, or another doubt; inactive means no such curve, though single readings can be large; an effect the other way counts as inactive or inconclusive. Unless noted, on the % scale 0 is the no-effect control and ±100 the full control effect.

Screening CC(=O)Nc1cc(-c2ccncc2)cn2c(-c3ccccc3)cnc12 returned IL-1B inflam inh -9, HT1080NT lethal 24%, TDP1 cell noCPT 16µM*, HT1080 IDH1KD tx 14% and DT40 TDP1 CPT 18µM*.
O=C(c1cccc(F)c1)N1CCN(C(=O)c2cc3nc(-c4ccco4)cc(C(F)(F)F)n3n2)CC1 was read as IL-1B inflam inh -2, HT1080NT lethal 28%, ELG1 repair inh -18%, TDP1 cell noCPT 15µM*, HT1080 IDH1KD tx 15% and DT40 TDP1 CPT -24%.
Cc1ccc(-c2csc(N=C(N)N)n2)cc1 was read as IL-1B inflam inh -61*, HT1080NT lethal -14%, ELG1 repair inh inconclusive, TDP1 cell noCPT inconclusive, HT1080 IDH1KD tx inconclusive and DT40 TDP1 CPT -21%.
`CSc1ccc(CN2C(=O)C(C)ON=C2c2ccccc2F)cc1` (centres undefined) gave IL-1B inflam inh 20, HT1080NT lethal 7%, TDP1 cell noCPT inconclusive, HT1080 IDH1KD tx 0% and DT40 TDP1 CPT inconclusive.
Screening O=C(c1ccc(S(=O)(=O)Cc2ccccc2Cl)c([N+](=O)[O-])c1)N1CCN(c2ccccn2)CC1 returned IL-1B inflam inh -103*, HT1080NT lethal inconclusive, ELG1 repair inh inconclusive, TDP1 cell noCPT 7.3µM*, HT1080 IDH1KD tx inconclusive and DT40 TDP1 CPT 3.7µM*.
CN(C(=O)c1ccccc1C(=O)OCC(=O)c1ccc(Br)cc1)c1ccccc1 was read as IL-1B inflam inh -12, HT1080NT lethal -2%, ELG1 repair inh -19%, TDP1 cell noCPT inconclusive, HT1080 IDH1KD tx -14% and DT40 TDP1 CPT inconclusive.
`NC(Cc1ccc(Cl)cc1)c1csc(Nc2ccc(C(F)(F)F)cn2)n1` (centres undefined) gave IL-1B inflam inh -67*, HT1080NT lethal inconclusive, TDP1 cell noCPT 9.2µM*, HT1080 IDH1KD tx inconclusive and DT40 TDP1 CPT 9.2µM*.
CCOC(=O)C1(Cc2cccc(OC)c2)CCN(C/C=C/c2ccc(OC)cc2)CC1 was read as IL-1B inflam inh -171*, HT1080NT lethal 13µM*, ELG1 repair inh -4%, TDP1 cell noCPT 5.2µM*, HT1080 IDH1KD tx inconclusive and DT40 TDP1 CPT 5.8µM*.
`COC(=O)c1cc(NC(=O)Nc2ccc3snnc3c2)cc(C(=O)OC)c1` gave TDP1 cell noCPT -5% and DT40 TDP1 CPT -12%.
CCCCC(Br)C(=O)Nc1ccc(S(=O)(=O)Nc2cc(C)nc(C)n2)cc1 (centres undefined) was read as IL-1B inflam inh 5, HT1080NT lethal -1%, ELG1 repair inh 13%, TDP1 cell noCPT -29%, HT1080 IDH1KD tx 3% and DT40 TDP1 CPT -3%.
`CN(c1ccccc1C(=O)O)S(=O)(=O)c1ccc2[nH]c(=O)oc2c1` gave TDP1 cell noCPT -5% and DT40 TDP1 CPT -3%.
O=C(Nc1ccc(S(=O)(=O)N2CCCCC2c2cccnc2)cc1)c1ccccc1F (centres undefined) was read as IL-1B inflam inh -8, HT1080NT lethal 3%, ELG1 repair inh inconclusive, TDP1 cell noCPT inconclusive, HT1080 IDH1KD tx -1% and DT40 TDP1 CPT inconclusive.
CCCCCCOc1ccc(NC(=O)CC2C(=O)N(CC)C(=S)N2Cc2ccco2)cc1 (centres undefined) was read as IL-1B inflam inh -101*, HT1080NT lethal -23%, ELG1 repair inh inconclusive, TDP1 cell noCPT inconclusive, HT1080 IDH1KD tx inconclusive and DT40 TDP1 CPT inconclusive.
Screening Cc1noc(C(=O)N2CC3(C)CC2CC(C)(C)C3)c1Cl (centres undefined) returned IL-1B inflam inh 52, HT1080NT lethal -1%, ELG1 repair inh inconclusive, TDP1 cell noCPT 18µM*, HT1080 IDH1KD tx -1% and DT40 TDP1 CPT inconclusive.
For COc1ccc(OC)c(C(=O)N2CCOc3ccc(C(C)(O)CN(C)C)cc3C2)c1 (centres undefined) the results were TDP1 cell noCPT -11% and DT40 TDP1 CPT 9%[9.04 µM].
COc1ccc2c(c1)c1c(c(=O)n(-c3ccccc3)c(=O)n1CC(=O)NCCC1=CCCCC1)n2C was read as TDP1 cell noCPT -1% and DT40 TDP1 CPT -20%.
For COC(=O)c1cc(NC(=O)CC(=O)c2cccc(N)c2)cc(C(=O)OC)c1 the results were IL-1B inflam inh 5, HT1080NT lethal inconclusive, TDP1 cell noCPT -5%, HT1080 IDH1KD tx 21µM* and DT40 TDP1 CPT 5%.
`COc1ccc(C2=C(N3CCN(c4cc(Cl)ccc4C)CC3)c3ccccc3C2=O)cc1` gave TDP1 cell noCPT inconclusive and DT40 TDP1 CPT 21µM*.
Screening CCOC(=O)c1cc2c(C)n(-c3ccc(OCC)cc3)c(C)c2ccc1=O returned IL-1B inflam inh -19, HT1080NT lethal -19%, ELG1 repair inh -19%, TDP1 cell noCPT 15µM*, HT1080 IDH1KD tx -19% and DT40 TDP1 CPT 26µM*.
For CC(=O)n1nc(-c2ccccc2)nc1NCc1cccs1 the results were IL-1B inflam inh -8, HT1080NT lethal 23%, ELG1 repair inh inconclusive, TDP1 cell noCPT -11%, HT1080 IDH1KD tx 5% and DT40 TDP1 CPT 5%.
`CC(C)=CCC12Oc3cc(O)ccc3C1(O)Oc1cc(O)c([C@H]3C=C(C)CC(c4ccc(O)cc4O)[C@H]3C(=O)c3ccc(O)cc3O)c(O)c1C2=O` (some centres undefined) gave IL-1B inflam inh 22, HT1080NT lethal inconclusive, TDP1 cell noCPT 26µM*, HT1080 IDH1KD tx inconclusive and DT40 TDP1 CPT inconclusive.
For O=C1N/C(=C/c2ccc(N3CCCC3)cc2)C(=O)N1c1ccccc1 the results were IL-1B inflam inh 3, HT1080NT lethal -7%, ELG1 repair inh inconclusive, TDP1 cell noCPT inconclusive, HT1080 IDH1KD tx -8% and DT40 TDP1 CPT inconclusive.
`COC(=O)c1ccc(C23CC4(C2)[C@H](CN(CC2CCCCC2)[C@@H]4c2ccccc2)C3c2ccccc2)cc1` (some centres undefined) gave IL-1B inflam inh -25, HT1080NT lethal -1%, ELG1 repair inh -4%, TDP1 cell noCPT inconclusive, HT1080 IDH1KD tx -4% and DT40 TDP1 CPT 26µM*.
`CCCCN(CC)S(=O)(=O)c1ccc(C(=O)Nc2nnc(-c3cccs3)o2)cc1` gave IL-1B inflam inh 0, HT1080NT lethal inconclusive, ELG1 repair inh inconclusive, TDP1 cell noCPT 10µM*, HT1080 IDH1KD tx 8.2µM* and DT40 TDP1 CPT 15µM*.
`CCOC(=O)C1CCCN1C(=O)c1ccc(OC)c(Br)c1` (centres undefined) gave IL-1B inflam inh 33, HT1080NT lethal 13%, ELG1 repair inh 3%, TDP1 cell noCPT -10%, HT1080 IDH1KD tx -2% and DT40 TDP1 CPT -15%.
For O=C(c1cccnc1)N1c2ccccc2Sc2ccccc21 the results were IL-1B inflam inh -16, HT1080NT lethal -3%, ELG1 repair inh inconclusive, TDP1 cell noCPT 15µM*, HT1080 IDH1KD tx -11% and DT40 TDP1 CPT 15µM*.
For COc1ccc2c(c1OC)C(=O)N1N=C(c3ccc(F)cc3)CC21 (centres undefined) the results were IL-1B inflam inh 1, HT1080NT lethal -2%, ELG1 repair inh 5%, TDP1 cell noCPT 16µM*, HT1080 IDH1KD tx 2% and DT40 TDP1 CPT inconclusive.

Screening data as filed in PubChem.
